In PubChem BioAssay:
Several values for one entry are separate records, joined by “and”; a condition that tells them apart may be missing. Equal entries are not always repeated. Records with an inconclusive call do not appear. Activity calls are given as the source filed them.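 How the source made its calls, unless noted: active means normalized viability below 100% at a tested concentration; inactive means the rest.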

Assays:
[1] = viability loss in pontine glioma line – cell-based, SU-DIPG-XXV, MIPE5.0, CellTiter-Glo, qHTS, dose response (AID 1347065; cut-off not given, nearly all actives have AC50 up to about 26 µM;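 further: cells exposed to compound for 48 hours before ATP readout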); conditions: CellTiter-Glo ATP luminescence
[2] = growth inhibition of DIPG cells – cell-based, MIPE4.0 library, CellTiter-Glo luminescence, qHTS (AID 1347066; cut-off not given, nearly all actives have AC50 up to about 30 µM;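 further: cells exposed to compound for 48 hours before readout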); conditions: SU-DIPG-VI viability, CellTiter-Glo ATP luminescence
[3] = JHH-DIPG-1 glioma cell viability, MIPE5.0 library, CellTiter-Glo luminescence, qHTS (AID 1347067; cut-off not given, nearly all actives have AC50 up to about 26 µM;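 further: cells exposed to compound for 48 hours before readout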); conditions: JHH-DIPG-1 glioma viability, CellTiter-Glo ATP luminescence
[4] = growth inhibition of DIPG cells – cell-based, MIPE5.0 library, qHTS (AID 1347068; cut-off not given, nearly all actives have IC50 up to about 30 µM;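 on IC50: cells exposed to compound for 48 hours before viability readout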); conditions: SU-DIPG-XXV viability
[5] = viability loss with induced miR-34 in A549 – imaging, A549 dox-inducible miR-34, nuclei and caspase counts, primary screen (AID 1347080;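 active means compounds whose cell count with miR-34 switched on is under 0.7 times the count with it off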); conditions: A549 miR-34 inducible, Hoechst nuclei count, 48 h
[6] = MELAS cybrid and Rieske KO viability enhancers – cell-based, MELAS cybrids, Rieske KO mouse fibroblasts, CellTiter-Glo, primary screen (AID 1508586;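 active means mean z-score across replicates of 1.96 or higher in either the MELAS or the Rieske mutant cell line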;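 further: z relative to plate mean and SD of compound and empty wells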); conditions: low glucose
[7] = blockers of cellular phospholipid synthesis – cell-based, LOPAC library, screen 4, primary screen (AID 1347384; call rule not given here); conditions: animal cells, phospholipid biosynthesis inhibition screen; at 10 µM
[8] = compounds altering HSF1 focus formation in cells – imaging, Selleck Cancer Library (AID 1347162; in the data active means plate-normalised HSF1 focus index below about 0.46); conditions: human cells, HSF1 nuclear foci imaging, at 10 µM; SSMD: measured here: HSF1 foci SSMD mean; cell count: measured here: cell number; plate-normalised HSF1 focus index: stronger effect = lower value
[9] = drug combination growth inhibition, ovarian cancer – cell-based, oncology-focused library, rucaparib conditional, profiling panel (AID 1508598); conditions: patient-derived ovarian cancer cells, CellTiter-Glo viability, 144 h, stronger effect = lower value
[10] = stronger effect = lower value, cell number ratio, induced over uninduced
[11] = measured here: relative caspase fold change +Dox/-Dox
[12] = measured here: total cells with miR-34 induction, stronger effect = lower value
[13] = measured here: total cells without miR-34 induction
[14] = MELAS cybrid survival, CellTiter-Glo 48 h, stronger effect = higher value
[15] = Rieske KO mouse fibroblast survival, CellTiter-Glo 72 h

O=c1oc2cc(O)ccc2s1
outcome [1]: inactive
outcome [2]: inactive
outcome [3]: inactive
outcome [4]: inactive
fold change [5, 10]: 0.941 (inactive)
fold change [5, 11]: 0.692
cell count [5, 12]: 8830
cell count [5, 13]: 9380
z-score [6, 14]: -0.382 (inactive)
z-score [6, 15]: 0.46

CC(=O)O[C@H]1C[C@@H]2CC[C@@H]3[C@H](CC[C@@]4(C)[C@H]3C[C@H]([N+]3(C)CCCCC3)[C@@H]4OC(C)=O)[C@@]2(C)C[C@@H]1N1CCCCC1
outcome [1]: inactive
outcome [2]: inactive
outcome [3]: inactive
outcome [4]: inactive
fold change [5, 10]: 0.831 (inactive)
fold change [5, 11]: 1.81
cell count [5, 12]: 8710
cell count [5, 13]: 10500
z-score [6, 14]: 0.144 (inactive) and 0.341 (inactive)
z-score [6, 15]: -0.264 and -0.536

CN(C)c1ccc2nc3ccc(=[N+](C)C)cc-3sc2c1
AC50 [1]: 5.9 µM (active)
AC50 [2]: 2.35 µM (active)
AC50 [3]: 10.5 µM (active)
IC50 [4]: 9.34 µM (active)
fold change [5, 10]: 0.946 (inactive)
fold change [5, 11]: 1.47
cell count [5, 12]: 3100
cell count [5, 13]: 3280

Cc1cnc(C(=O)O)c[n+]1[O-]
outcome [1]: inactive
outcome [2]: inactive
outcome [3]: inactive
outcome [4]: inactive
fold change [5, 10]: 0.836 (inactive) and 0.829 (inactive)
fold change [5, 11]: 0.776 and 1.63
cell count [5, 12]: 6980 and 9220
cell count [5, 13]: 8340 and 11100
z-score [6, 14]: 0.0931 (inactive) and 0.196 (inactive) and -0.0621 (inactive)
z-score [6, 15]: -1.45 and -0.0767 and -0.000299

CCCN[C@H]1CCc2nc(N)sc2C1
outcome [1]: inactive
outcome [2]: inactive
outcome [3]: inactive
outcome [4]: inactive
fold change [5, 10]: 0.926 (inactive) and 0.917 (inactive)
fold change [5, 11]: 0.996 and 1.3
cell count [5, 12]: 7940 and 9730
cell count [5, 13]: 8570 and 10600
outcome [7]: inactive
z-score [6, 14]: 0.752 (inactive) and 0.407 (inactive)
z-score [6, 15]: 0.13 and -0.361

COCCCOc1cc(C[C@@H](C[C@H](N)[C@@H](O)C[C@H](C(=O)NCC(C)(C)C(N)=O)C(C)C)C(C)C)ccc1OC
outcome [1]: inactive
outcome [2]: inactive
outcome [3]: inactive
outcome [4]: inactive
fold change [5, 10]: 0.948 (inactive)
fold change [5, 11]: 0.866
cell count [5, 12]: 8860
cell count [5, 13]: 9350

COc1cc2c(Nc3ccc(Br)cc3F)ncnc2cc1OCC1CCN(C)CC1
AC50 [1]: 14.8 µM (active)
AC50 [2]: 20.9 µM (active)
AC50 [3]: 20.9 µM (active)
IC50 [4]: 26.3 µM (active)
fold change [5, 10]: 0.896 (inactive)
fold change [5, 11]: 1.03
cell count [5, 12]: 1750
cell count [5, 13]: 1950
SSMD [8]: -3.85
cell count [8]: 4710
plate-normalised HSF1 focus index [8]: 0.799 (inactive)
z-score [6, 14]: -0.0745 (inactive)
z-score [6, 15]: -0.742
viability ([9]; at 0.000305 µM, OCI-C5x cells, with rucaparib 10 µM, 100% = cells with rucaparib alone): 108% (inactive)
viability ([9]; at 0.000305 µM, OCI-C5x cells, without rucaparib): 109% (inactive)
viability ([9]; at 0.000305 µM, OCI-P5x cells, with rucaparib 20 µM, 100% = cells with rucaparib alone): 82.1% (active)
viability ([9]; at 0.000305 µM, OCI-P5x cells, without rucaparib): 95.9% (active)
viability ([9]; at 0.00122 µM, OCI-C5x cells, with rucaparib 10 µM, 100% = cells with rucaparib alone): 103% (inactive)
viability ([9]; at 0.00122 µM, OCI-C5x cells, without rucaparib): 106% (inactive)
viability ([9]; at 0.00122 µM, OCI-P5x cells, with rucaparib 20 µM, 100% = cells with rucaparib alone): 92.5% (active)
viability ([9]; at 0.00122 µM, OCI-P5x cells, without rucaparib): 100% (inactive)
viability ([9]; at 0.00488 µM, OCI-C5x cells, with rucaparib 10 µM, 100% = cells with rucaparib alone): 122% (inactive)
viability ([9]; at 0.00488 µM, OCI-C5x cells, without rucaparib): 111% (inactive)
viability ([9]; at 0.00488 µM, OCI-P5x cells, with rucaparib 20 µM, 100% = cells with rucaparib alone): 87.8% (active)
viability ([9]; at 0.00488 µM, OCI-P5x cells, without rucaparib): 104% (inactive)
viability ([9]; at 0.0195 µM, OCI-C5x cells, with rucaparib 10 µM, 100% = cells with rucaparib alone): 110% (inactive)
viability ([9]; at 0.0195 µM, OCI-C5x cells, without rucaparib): 118% (inactive)
viability ([9]; at 0.0195 µM, OCI-P5x cells, with rucaparib 20 µM, 100% = cells with rucaparib alone): 90.3% (active)
viability ([9]; at 0.0195 µM, OCI-P5x cells, without rucaparib): 112% (inactive)
viability ([9]; at 0.0781 µM, OCI-C5x cells, with rucaparib 10 µM, 100% = cells with rucaparib alone): 111% (inactive)
viability ([9]; at 0.0781 µM, OCI-C5x cells, without rucaparib): 118% (inactive)
viability ([9]; at 0.0781 µM, OCI-P5x cells, with rucaparib 20 µM, 100% = cells with rucaparib alone): 88% (active)
viability ([9]; at 0.0781 µM, OCI-P5x cells, without rucaparib): 101% (inactive)
viability ([9]; at 0.313 µM, OCI-C5x cells, with rucaparib 10 µM, 100% = cells with rucaparib alone): 112% (inactive)
viability ([9]; at 0.313 µM, OCI-C5x cells, without rucaparib): 113% (inactive)
viability ([9]; at 0.313 µM, OCI-P5x cells, with rucaparib 20 µM, 100% = cells with rucaparib alone): 83.3% (active)
viability ([9]; at 0.313 µM, OCI-P5x cells, without rucaparib): 103% (inactive)
viability ([9]; at 1.25 µM, OCI-C5x cells, with rucaparib 10 µM, 100% = cells with rucaparib alone): 111% (inactive)
viability ([9]; at 1.25 µM, OCI-C5x cells, without rucaparib): 116% (inactive)
viability ([9]; at 1.25 µM, OCI-P5x cells, with rucaparib 20 µM, 100% = cells with rucaparib alone): 78.7% (active)
viability ([9]; at 1.25 µM, OCI-P5x cells, without rucaparib): 102% (inactive)
viability ([9]; at 5 µM, OCI-C5x cells, with rucaparib 10 µM, 100% = cells with rucaparib alone): 55.4% (active)
viability ([9]; at 5 µM, OCI-C5x cells, without rucaparib): 51.8% (active)
viability ([9]; at 5 µM, OCI-P5x cells, with rucaparib 20 µM, 100% = cells with rucaparib alone): 43.9% (active)
viability ([9]; at 5 µM, OCI-P5x cells, without rucaparib): 78.9% (active)

C[C@@H]1CN(c2c(F)c(N)c3c(=O)c(C(=O)O)cn(C4CC4)c3c2F)C[C@H](C)N1
outcome [1]: inactive
outcome [2]: inactive
outcome [3]: inactive
outcome [4]: inactive
fold change [5, 10]: 0.881 (inactive)
fold change [5, 11]: 1.37
cell count [5, 12]: 9500
cell count [5, 13]: 10800
z-score [6, 14]: -0.149 (inactive) and 0.182 (inactive)
z-score [6, 15]: -0.511 and -0.3

S=P(N1CC1)(N1CC1)N1CC1
outcome [1]: inactive
outcome [2]: inactive
outcome [3]: inactive
outcome [4]: inactive
fold change [5, 10]: 0.906 (inactive)
fold change [5, 11]: 2.37
cell count [5, 12]: 2790
cell count [5, 13]: 3080

CC1=C(C)C(=O)C(C(CCCCCC(=O)O)c2ccccc2)=C(C)C1=O (stereo not drawn)
outcome [1]: inactive
outcome [2]: inactive
outcome [3]: inactive
outcome [4]: inactive
fold change [5, 10]: 0.907 (inactive)
fold change [5, 11]: 0.844
cell count [5, 12]: 9450
cell count [5, 13]: 10400

CN(C)c1ccc(C(=C2C=CC(=[N+](C)C)C=C2)c2ccc(N(C)C)cc2)cc1
AC50 [1]: 0.833 µM (active)
AC50 [2]: 0.372 µM (active)
AC50 [3]: 1.86 µM (active)
IC50 [4]: 2.63 µM (active)
fold change [5, 10]: 0.999 (inactive) and 0.737 (inactive)
fold change [5, 11]: 0.9 and 1.26
cell count [5, 12]: 1530 and 788
cell count [5, 13]: 1530 and 1070
z-score [6, 14]: 3.09 (active)
z-score [6, 15]: -2.82

CCC1(C)CC(=O)NC1=O (stereo not drawn)
outcome [1]: inactive
outcome [2]: inactive
outcome [3]: inactive
outcome [4]: inactive
fold change [5, 10]: 0.975 (inactive) and 0.962 (inactive) and 0.96 (inactive)
fold change [5, 11]: 1.24 and 1.03 and 2.35
cell count [5, 12]: 10300 and 8160 and 12600
cell count [5, 13]: 10600 and 8470 and 13100
outcome [7]: inactive
z-score [6, 14]: -0.00472 (inactive)
z-score [6, 15]: -0.121

O=C(O)CSCC(=O)NC1CCSC1=O (stereo not drawn)
outcome [1]: inactive
outcome [2]: inactive
outcome [3]: inactive
outcome [4]: inactive
fold change [5, 10]: 0.961 (inactive) and 0.85 (inactive)
fold change [5, 11]: 0.755 and 1.41
cell count [5, 12]: 8260 and 8130
cell count [5, 13]: 8600 and 9570
z-score [6, 14]: -0.199 (inactive)
z-score [6, 15]: 0.356

O=c1oc2c(O)c(O)cc3c(=O)oc4c(O)c(O)cc1c4c23
outcome [1]: inactive
outcome [2]: inactive
outcome [3]: inactive
outcome [4]: inactive
